RmlC RmlD mix = inhibitors of RmlC and RmlD coupled enzymes; inhibition, % at 5.5 µM; hit rate 0.39% among 110,000; RmlC/RmlD coupled enzyme inhibition, 384-well mixture HTS; in the data active means inhibition above about 30%, passing the limit was not always enough; inconclusive means no clear call, values can overlap the other calls
HIV RNase H inh = inhibitors of HIV-1 reverse transcriptase RNase H; RT-RNase H RNA/DNA duplex cleavage, fluorescence; inhibition, % at 10 µM; hit rate 1.9% among 65,000; in the data active means inhibition above about 50%
* = called active by the depositor. Shown is part of a subset that was picked to be rich in hits.

`Cc1ccc2nc(SCC(=O)NCC3CCCO3)c(C#N)cc2c1` (stereo unspecified) gave RmlC RmlD mix -18 and HIV RNase H inh 59*.
O=C1CCn2nc(-c3ccc(Cl)cc3)cc2N1 was read as RmlC RmlD mix 5 and HIV RNase H inh -10.
Screening CCC(Sc1ccc(C(=O)O)cc1)C(=O)O (stereo unspecified) returned RmlC RmlD mix 2 and HIV RNase H inh 57*.
`CCOC(=O)Cn1c(=O)oc2cc(S(=O)(=O)Nc3ccc(N(CC)CC)cc3C)ccc21` gave RmlC RmlD mix 6 and HIV RNase H inh 50*.
Screening CCc1nc(N)c(C#N)c(-c2ccccc2OC)c1C returned RmlC RmlD mix 5 and HIV RNase H inh -4.
Screening CCSC1=C(C#N)C(c2ccc(OC)c(OC)c2)CC(=O)N1 (stereo unspecified) returned RmlC RmlD mix 7 and HIV RNase H inh -7.
For COc1ccc(/C(O)=C2/C(=O)C(=O)N(CCCN(C)C)C2c2ccc(C)o2)cc1Cl (stereo unspecified) the results were RmlC RmlD mix 3 and HIV RNase H inh 3.
For CC(C)(C)NC(=O)CN(C(=O)CNC(=O)c1cccs1)c1ccc2c(c1)OCCO2 the results were RmlC RmlD mix 2.
`N=c1c(C(=O)NCc2ccc(F)cc2)cc2c(=O)n3ccccc3nc2n1CCCN1CCOCC1` gave RmlC RmlD mix 31* and HIV RNase H inh -19.
For Cc1cc2nc(C)n(CCCNC(=O)Nc3ccc(F)cc3)c2cc1C the results were RmlC RmlD mix 5.
Screening COc1ccc(-c2nc(C#N)c(NCC3CCCO3)o2)cc1OC (stereo unspecified) returned RmlC RmlD mix 42* and HIV RNase H inh -4.
`NC(=O)c1oc2ccccc2c1NC(=O)c1nc2ccccc2s1` gave RmlC RmlD mix -5 and HIV RNase H inh 5.
O=C(Nc1nc(-c2ccccc2)cs1)c1ccc(Br)o1 was read as RmlC RmlD mix 12 and HIV RNase H inh 66*.
O=C(O)CN(c1ccccn1)S(=O)(=O)c1ccccc1 was read as RmlC RmlD mix -6.
For COc1cc(-c2nn3c(-c4ccccc4)nnc3s2)cc(OC)c1OC the results were RmlC RmlD mix 15 and HIV RNase H inh -6.
Screening CCOC(=O)c1cc(-c2ccc(C)cc2)n(CCC(=O)NCCN(C)C)c1C returned RmlC RmlD mix inconclusive and HIV RNase H inh 3.
Cc1onc(-c2c(F)cccc2Cl)c1C(=O)NCCc1ccc(S(N)(=O)=O)cc1 was read as RmlC RmlD mix -17 and HIV RNase H inh 54*.
For CCn1c(O)c(C=Nc2ccccc2)oc1=S the results were RmlC RmlD mix -16 and HIV RNase H inh 54*.
Cc1ccc(-c2nc3cccnc3o2)cc1NC(=O)COc1ccc(Cl)cc1C was read as RmlC RmlD mix -33 and HIV RNase H inh 53*.
Screening O=C(Nc1ccc(N2CCCC2)cc1)c1cccc(F)c1 returned RmlC RmlD mix 7 and HIV RNase H inh 59*.
`Cc1[nH]n(C(N)=S)c(=O)c1C(c1ccccc1)C(C#N)C#N` (stereo unspecified) gave RmlC RmlD mix 0 and HIV RNase H inh 51*.
`CCO[C@@H]1OC(C(=O)N2CCN(Cc3ccccc3)CC2)=C[C@H](c2csc3ccccc23)[C@H]1CCCO` gave RmlC RmlD mix 3.
Screening COc1cccc(-c2nc(-c3ccc(NC(=O)c4cccnc4)cc3)no2)c1 returned RmlC RmlD mix 7 and HIV RNase H inh -1.
CC(=O)c1cc2c(O)c(O)ccc2o1 was read as RmlC RmlD mix -4 and HIV RNase H inh -19.
`Cc1cc(=O)[nH]c2cc(O)ccc12` gave RmlC RmlD mix -2.
Screening COc1cc(F)c(C(=O)NC(C)(C)CO)cc1OC returned RmlC RmlD mix -13.
CCC(C)C(NS(=O)(=O)c1ccc(C)cc1)C(=O)Oc1ccc2c3c(c(=O)oc2c1)CCC3 (stereo unspecified) was read as RmlC RmlD mix 17.
COC(=O)c1ccc2c(c1)NC(=O)C(N1CCCCC1)S2 (stereo unspecified) was read as RmlC RmlD mix -25 and HIV RNase H inh 4.
O=S(=O)(/C=C/c1ccccc1)Nc1ccc2c(c1)OCO2 was read as RmlC RmlD mix 41 and HIV RNase H inh -14.
For Cc1ccc(-c2nc3cccnc3o2)cc1NC(=O)COc1ccc(C(C)(C)C)cc1 the results were RmlC RmlD mix 3.
`Cc1nc2sc3c(c2c(=O)[nH]1)CCC3` gave RmlC RmlD mix 13 and HIV RNase H inh -8.
CN(C)c1ccc(-c2cc([C@H]3[C@@H]4C=CCC[C@@]4(C)C(=O)N3Cc3ccccc3)ccc2F)cc1 was read as RmlC RmlD mix -31.
For C/C=C1\C(OC2OC(CO)C(O)C(O)C2O)OC=C(C(=O)OC)C1CC(=O)OCC1C(C)C(OC(=O)CC2C(C(=O)OC)=COC(OC3OC(CO)C(O)C(O)C3O)/C2=C\C)CC1C(CO)CO (stereo unspecified) the results were RmlC RmlD mix -15.
`CCOC(=O)c1cc2c(nc1N)CC(C)(C)OC2` gave RmlC RmlD mix 39*.
For Cn1c(SCC(=O)N2CCOCC2)nc(O)cc1=O the results were RmlC RmlD mix 5.
`COc1cc(OC)c(-c2nn3c(-c4ccco4)nnc3s2)cc1OC` gave RmlC RmlD mix 10 and HIV RNase H inh -18.
O=C(Nc1ccc(N2CCOCC2)cc1)Nc1ccc2nc(-c3ccco3)c(-c3ccco3)nc2c1 was read as RmlC RmlD mix -10 and HIV RNase H inh 68*.
For Cn1cnc2c1c(=O)n(CC(O)CO)c(=O)n2C (stereo unspecified) the results were RmlC RmlD mix -11 and HIV RNase H inh 13.
For Cc1c(O)c(CN2CCCC(C)C2)cc2c3c(c(=O)oc12)CCC3 (stereo unspecified) the results were HIV RNase H inh 2.
COC(=O)c1ccc(Nc2ncnc3c2cnn3-c2cccc(C)c2)cc1 was read as HIV RNase H inh 60*.
`O=C(c1cc(-c2ccc(Cl)cc2Cl)on1)N1CCN(C(=O)c2ccco2)CC1` gave RmlC RmlD mix 1.
`CC(C)N(C(=O)C(=O)c1cccn1-c1ccccc1C#N)C(C)C` gave RmlC RmlD mix 3.
Screening CCOc1cc2[nH]c(=O)n(CCC(=O)NCCc3ccc(OC)c(OC)c3)c(=O)c2cc1OCC returned RmlC RmlD mix -5 and HIV RNase H inh 0.
For COc1cc2[nH]c(=O)n(CCCCCC(=O)N3CCN(c4ccccc4)CC3)c(=O)c2cc1OC the results were RmlC RmlD mix 13.
CN1C(=O)N(C)C(=O)C2(Sc3ccccc3C2=O)C1=O was read as RmlC RmlD mix active and HIV RNase H inh -6.
`C=CCN(CC=C)S(=O)(=O)c1ccc(NC(=S)NC(=O)Cc2ccc(OC)cc2)cc1` gave RmlC RmlD mix 8.
Screening Cc1oc(-c2ccc(F)cc2)cc1-c1nn2c(-c3ccco3)nnc2s1 returned HIV RNase H inh 32.
For CCOc1ncccc1C(=O)OCC(=O)NCCc1ccc(OC)cc1 the results were HIV RNase H inh -12.
`CCC1Oc2ccc(C)cc2N(CC(=O)N(Cc2ccc(C)o2)C2CC(C)(C)NC(C)(C)C2)C1=O` (stereo unspecified) gave RmlC RmlD mix -5.
CC1(C)CC(=O)C2=C(C1)N(c1cccc(O)c1)C1=C(C2)C(=O)CC(C)(C)C1 was read as RmlC RmlD mix 39* and HIV RNase H inh 30.
C#CCNC(=O)C1=C[C@H](c2ccccc2)[C@@H](CCCO)[C@H](OCC)O1 was read as RmlC RmlD mix 5.
Screening CCCCNS(=O)(=O)c1ccc(NC(=O)c2c(-c3ccccc3Cl)noc2C)cc1 returned RmlC RmlD mix -13.
For O=C(CCCCCn1c(=S)[nH]c2cc3c(cc2c1=O)OCO3)N1CCN(Cc2ccccc2)CC1 the results were RmlC RmlD mix 9 and HIV RNase H inh 68*.

Screening data: PubChem BioAssay, several laboratories
